# Mito fusion yeast = inhibitors of mitochondrial division or activators of mitochondrial fusion; S. cerevisiae fusion-defective mutant growth rescue, CellTiterGlo 48 h; AID 485298; Potency, µM (top dose mostly 46.1 µM), for the others: at the highest dose growth rescue (activation), usual class: activators; hit rate 0.23% among 320,000; further: % of control where 0% means no effect; nearly all actives have a fitted effect of over 45% in size
#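 Luminescent cell viability in 1536-well qHTS format served as the measure of rescued growth in ts fusion-mutant S. cerevisiae cultured on non-fermentable YPEG for 48 hours at 37C.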
# TDP-43 yeast inh = rescues yeast growth from TDP-43 toxicity; hit rate 1.8% among 410,000; TDP-43 expressing yeast growth rescue, BacTiter-Glo, 24 h; Potency, µM (doses to about 46.1 µM), for inactives: at the top dose growth rescue (activation), actives largely listed as activators; further: % of control where 0% means no effect; nearly all actives have a fitted effect of over 50% in size
#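 Cell-based yeast growth screen: TDP-43 expression induced in galactose, inoculum OD600=0.02 after raffinose pregrowth to mid-log. Read-out BacTiter-Glo luminescence at 24 hr, 30 deg C; inhibition of toxicity seen as signal increase.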
# FUS suppressor = FUS proteinopathy suppression in yeast; AID 1347120; Potency, µM (series often up to 76.6 µM), actives largely listed as activators; S. cerevisiae FUS-expressing, growth rescue, OD600, 24 h; hit rate 0.24% among 390,000;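 further: plate controls were DMSO vehicle for no effect and reference control for full effect; nearly all actives have a fitted effect of over 55% in size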
#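 Restored growth of FUS-toxic S. cerevisiae, read as 600 nm absorbance after 24 h at 30C in galactose medium (starting OD 0.005). Controls CP55940 and DMSO.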
# Abeta rescue = A-beta toxicity reversal in yeast | yeast expressing A-beta42, growth rescue, OD600, 48 h; response scale: 0% DMSO, 100% iron-clioquinol control | Potency, µM (highest dose often 46.1 µM), usual class: activators | hit rate 0.063% among 410,000 | AID 1347071; further: nearly all actives have a fitted effect of over 55% in size
#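 Yeast growth medium received pinned compounds, then yeast cells expressing toxic A-beta were added; plates incubated at 30 C for 48 hr. Growth read as absorbance at 600 nm, normalized to DMSO and equimolar FeCl3 plus clioquinol controls.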
# AT treatment = potential ataxia-telangiectasia treatments restoring KAP-1 phosphorylation. Potency, µM (highest dose often 57.5 µM), inactives show at the top dose activation, usual class: activators. hit rate 0.19% among 320,000. AID 485349. F2112 A-T fibroblasts, KAP-1 phosphorylation AlphaLISA; neocarzinostatin DNA damage 30 min before lysis; further: % of control where 0% means no effect; nearly all actives have a fitted effect of over 45% in size
#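 hTERT-immortalized A-T patient fibroblasts (F2112), 500 cells/well in OPTI-MEM, 1% FBS, got compounds for 60 min, then NCS for 30 min at 37C. Lysates were then assayed for phospho-KAP-1 by AlphaLISA (anti-pKAP1 donor, anti-KAP1 acceptor beads), 6 hr at 25C.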
# aSyn rescue = inhibitors of alpha-synuclein toxicity in yeast | Yeast expressing alpha-synuclein, growth rescue, BacTiter-Glo, 24 h | Potency, µM (top dose mostly 46.1 µM), for inactives: at the highest dose growth rescue (activation), actives largely listed as activators | hit rate 0.14% among 370,000; further: % of control where 0% means no effect; nearly all actives have a fitted effect of over 65% in size
#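 Rescue of yeast growth: cells expressing toxic alpha-synuclein, induced in galactose at OD600 0.02, incubated with compound 24 h at 30 C. ATP luminescence quantified growth; inhibitors of toxicity appear as activators.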
# Numbers without * were called inactive; i = inactive; ? = inconclusive; . = no result shown; ! = not confirmed by another sample. Sampled rows, rich in hits. Any-hit rate of the full collection: about 2.4%. The call rests on the fitted dose curve; in most records, active means well fitted curve in the direction sought with a large enough effect; inconclusive means small, poorly fitted or top-dose-only effect, or another doubt; inactive means no such curve, though single readings can be large; an effect the other way counts as inactive or inconclusive. Potency means the concentration at half of the fitted maximal effect.
SMILES,Mito fusion yeast,TDP-43 yeast inh,FUS suppressor,Abeta rescue,AT treatment,aSyn rescue
CN(C(=O)c1ccc(-c2nn(C)c(=O)c3ccccc23)cc1)c1ccccc1,-1.0%,14.1µM*,i,i,.,.
COC(=O)c1ccccc1NC(=O)NCc1ccc2c(c1)CCN2C(=O)c1ccccc1,.,?,i,i,.,.
COc1ccccc1C(=O)NC1(C(F)(F)F)NC(=O)N(CCc2ccccc2)C1=O (stereo not drawn),.,17.6%,i,i,.,.
Clc1ccc2nnnc(-c3ccccc3)c2c1,24.7%,3.16µM*,i,i,11.4%,14.1%
Cc1ccccc1Nc1nc(N)nc(CSc2nc3ccccc3s2)n1,20µM*,20µM*,.,i,2.3%,3.8%
Cc1[nH]nc2c1-c1nc3ccccc3nc1C(C)(C)C2,-1.1%,22.4µM*,i,i,4.3%,-0.3%
CC(Oc1ccccc1)C(=O)Nc1nnc(S(=O)(=O)N2CCCCCC2)s1 (stereo not drawn),2.3%,20µM*,i,i,9.3%,-21.4%
CNC(=O)C[C@@H]1CC[C@@H]2[C@H](COc3ccc(NC(=O)c4cccc(F)c4)cc3C(=O)N2C)O1,.,.,i,.,.,.
COc1ccc(OC)c(S(=O)(=O)N2CCC(C(=O)N3CCN(C4CCCCC4)CC3)CC2)c1,.,.,i,.,.,.
Cc1cc(NC(=O)/C=C\C(=O)O)c([N+](=O)[O-])cc1C,-4.8%,22.4µM*,i,i,-1.7%,3.4%
COc1ccc(C(O)c2nc(-c3ccc(C)c(C)c3)cs2)cc1 (stereo not drawn),.,?,i,i,.,10µM*
Cc1ccc(C(=O)NC2CCCc3ccccc32)cc1[N+](=O)[O-] (stereo not drawn),15.5%,10µM*,i,i,8.8%,7.4%
COc1ccc(OC)c(S(=O)(=O)NCCc2csc(-c3cccc(F)c3)n2)c1,.,?,?,i,.,.
Nc1c(C(=O)Nc2cccc(F)c2)sc2nc(-c3cccs3)ccc12,.,9.1%,i,i,.,.
COc1ccc(Cc2nnc(SCc3ccc([N+](=O)[O-])cc3)o2)cc1,-8.2%,17.8µM*,i,i,2.3%,6.5%
O=C(O)c1cccc(CN2C(=O)c3ccccc3C2=O)c1,-1.5%,-14.5%,i,i,2.3%,5.2%
CC(=O)Oc1ccc2c(c1)CCC1C2CCC2(C)C(OC(C)=O)CCC12 (stereo not drawn),.,31.6µM*,?,i,.,-16.1%
O=C(NCc1ccc(Cl)cc1)c1cc(-c2cccs2)on1,1.2%,-15.3%,i,i,9.5%,4.6%
CCCCN(C)C(=O)c1cc2cc3ccc(OC)cc3nc2o1,-9.1%,15.8µM*,i,i,9.1%,2.2%
COc1ccc(CCn2c(S)nc3ccccc3c2=O)cc1,-14.1%,10.7%,i,i,1.78µM*,-0.9%
CCOC(=O)C1CCCN(C2CC(=O)N(c3ccc(C(C)C)cc3)C2=O)C1 (stereo not drawn),-19.5%,35.5µM*,i,i,-1.7%,5.6%
COc1ccc(/C=C(\C#N)c2nc3ccccc3n2C)c(OC)c1,.,20µM*,i,i,.,.
NNC(=S)Nc1ccc(Cl)cc1,-4.2%,6.1%,i,?,-0.6%,-20.4%
CCCC1CCC(c2ccc(C(N)=O)cc2)CC1 (stereo not drawn),3.8%,-0.2%,i,i,7.6%,-3.7%
COc1cccc(-c2nc(CCl)cs2)c1,-2.5%,11.2µM*,i,i,-2.3%,-7.6%
SMILES,Mito fusion yeast,TDP-43 yeast inh,FUS suppressor,Abeta rescue,AT treatment,aSyn rescue
Clc1ccc(-c2nnc(C3CCCCC3)o2)cc1,?,11.2µM*,i,i,12.3%,-3.4%
Cc1cccc(Cl)c1NC(=O)N1CCCN(c2nc3ccc(Cl)cc3s2)CC1,16.3%,20µM*,i,?,1.8%,5.2%
CCOc1ccccc1NC(=O)c1cc2c(Cl)nc3ccccc3c2s1,.,24.6%,i,i,.,.
O=C(COC(=O)c1ccccc1O)NCC1COc2ccccc2O1 (stereo not drawn),9.1%,16.2%,.,i,9.7%,11.0%
Cc1ccc(-n2cc(C(=O)c3cc(Cl)ccc3O)cc(C#N)c2=O)cc1,6.1%,14.1µM*,.,i,3.2%,0.4%
COc1ccccc1NC(=O)Cn1nc(-c2ccc(C)cc2)c2c(c1=O)CCCC2,.,31.6µM*,i,i,.,.
COc1ccccc1NC(=O)COc1ccc(-c2nn(C)c(=O)c3ccccc23)cc1,16.5%,22.4µM*!,i,i,-5.9%,0.0%
Oc1ccccc1/C=N/NC(=S)NCCc1ccccc1,-14.3%,10.0%,i,?,-6.5%,-0.6%
COc1ccc(/C=C/C(=O)N2CCN(S(=O)(=O)c3ccccc3)CC2)cc1OC,-1.1%,11.6%,i,i,2.3%,5.0%
COc1ccc(OCC(=O)O/N=C(\N)c2ccc(OC)cc2)cc1,-10.2%,1.6%,i,i,29.0%,1.1%
CCN(CC)C(=O)CC[C@H]1CC[C@]2(CCCN(Cc3cccnc3)C2)O1,.,.,i,.,.,.
CCOc1ccccc1CNC(=O)CCCN1C(=O)c2cccnc2Oc2ccc(Cl)cc21,.,24.4%,?,i,.,.
Cc1ccc(NC(=O)c2cccs2)cc1,0.2%,-22.7%,28.2µM*,i,-3.7%,-27.5%
COc1ccc(C2=NOC(Cn3nc(-c4ccccc4)cc3C(=O)NCc3cccs3)C2)cc1 (stereo not drawn),.,3.6%,31.6µM*,i,-7.4%,8.1%
Cc1ccc(-c2nc(S(=O)(=O)c3ccc(C)cc3)c(SCC(=O)NC3CCCCC3)o2)cc1,.,10.7%,i,i,.,.
N/C(=N\OC(=O)CCC1CCCC1)c1ccc(Br)cc1,-2.8%,6.31µM*,.,i,3.5%,-49.9%
CCOC(=O)c1ccc(N2C(=O)C3C(C2=O)C(C(=O)c2ccc(Cl)cc2)N2CCCC32)cc1 (stereo not drawn),-2.6%,-1.1%,12.6µM*,i,6.1%,3.2%
CC1(C)Cc2c(c(N3CCOCC3)nc3sc(C(N)=O)c(N)c23)CO1,-0.4%,-3.3%,i,i,22.4µM*,-2.9%
Cn1nc(-c2ccc(OCC(=O)Nc3ccc(Cl)cc3)cc2)c2ccccc2c1=O,.,0.0%,i,i,.,.
CC12CCC(C(=O)NNc3ccc([N+](=O)[O-])cc3)(OC1=O)C2(C)C (stereo not drawn),-12.6%,-16.8%,i,i,10µM*,-1.8%

# Screens deposited in PubChem BioAssay by National Center for Advancing Translational Sciences (NCATS).
